PubChem BioAssay AID784 (The Scripps Research Institute Molecular Screening Center, 2007)
Hit rate of the full screen: of about 30,000 compounds, about 130 (0.43%) were called active. This is one part of a sample in which actives are shown more often than they occur. Values without a mark were called inactive. Cut-off read from the data, not from the text of the source: active = activation above about 65%; inactive = the rest.

Target: Lysosomal acid glucosylceramidase (Homo sapiens) (UniProt P04062)
Sequence (P04062 whole entry L483P): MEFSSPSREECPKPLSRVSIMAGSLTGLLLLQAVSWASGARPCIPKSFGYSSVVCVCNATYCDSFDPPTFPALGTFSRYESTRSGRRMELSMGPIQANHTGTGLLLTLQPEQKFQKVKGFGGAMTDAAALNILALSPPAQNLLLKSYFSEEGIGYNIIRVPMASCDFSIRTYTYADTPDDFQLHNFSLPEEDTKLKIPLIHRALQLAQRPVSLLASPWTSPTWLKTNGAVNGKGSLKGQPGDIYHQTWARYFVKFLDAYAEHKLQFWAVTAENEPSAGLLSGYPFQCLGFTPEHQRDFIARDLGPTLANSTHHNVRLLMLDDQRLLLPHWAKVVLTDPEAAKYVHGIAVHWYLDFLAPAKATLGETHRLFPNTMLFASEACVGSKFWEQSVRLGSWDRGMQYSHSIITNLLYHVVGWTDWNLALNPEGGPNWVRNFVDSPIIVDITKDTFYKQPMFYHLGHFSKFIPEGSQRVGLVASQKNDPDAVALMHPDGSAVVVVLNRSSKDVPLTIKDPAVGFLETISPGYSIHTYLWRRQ
Assay: GBA activity enhancers in patient fibroblasts, primary screen, cell-based (AID 784);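 note: 0% = vehicle wells and 100% = positive control wells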
Conditions: L444P Gaucher fibroblasts, 4-MU-glucoside fluorescence, 3 days; at 10 µM; stronger effect = higher value

Question: How did the activation turn out when COc1ccccc1CNCc1cccs1 was run?
Answer: -7.11%

Question: With CCN(CC(=O)NC(C)C)C(=O)CCNC(=O)c1ccc(Cl)cc1 as the molecule, how does the activation read?
Answer: 21%

Question: Which activation does the source give for CCS(=O)(=O)N1CCN(C(=O)c2cccs2)CC1 here?
Answer: -24.4%

Question: How did the activation turn out when O=C(Nc1nc2cc3c(cc2s1)OCCO3)c1cccc(S(=O)(=O)N2CCOCC2)c1 was run?
Answer: 0.12%

Question: With COC(C)(C)[C@]12CC(O)(C(C)C)ON1[C@H]1CCCCC1N2O (some centres undefined) as the molecule, how does the activation read?
Answer: -2.77%

Question: With Cc1cc(C)c2c(c1)cc(C)c1nnc(SCC(=O)Nc3cc(C)on3)n12 as the molecule, how does the activation read?
Answer: -30.3%

Question: For CCOC(=O)C1=C(C)NC(C)=C(C(=O)OCC)C1C1=COCCO1, which activation is on record?
Answer: -5.96%

Question: Which activation does the source give for Cc1ccc(NC(=O)CN2CCC3(O)CCCCC3C2c2ccc3c(c2)OCO3)c(C)c1 (centres undefined) here?
Answer: -20.4%

Question: Which activation does the source give for CCc1cc(=O)oc2cc(C)cc(OC(C)C(=O)O)c12 (centres undefined) here?
Answer: 12.8%

Question: With O=C(COC(=O)c1ccc(Oc2ccccc2)cc1)Nc1nnc(-c2ccccc2)o1 as the molecule, how does the activation read?
Answer: -9.15%

Question: C=CCn1c(N)c(C(=O)OCC(C)C)c2nc3ccccc3nc21 was tested. Which activation did it give?
Answer: -9.15%

Question: With Cc1nn(-c2ccccc2)c(C)c1C(=O)OCC(=O)NC(=O)NC1CCCCC1 as the molecule, how does the activation read?
Answer: 59.8%

Question: How did the activation turn out when CC(=O)c1cnc(Nc2nc(C)c3cc(C)ccc3n2)nc1C was run?
Answer: 13.5%

Question: With CCOC(=O)C(CCOc1cccc(CC)c1)C(=O)OCC as the molecule, how does the activation read?
Answer: -0.5%

Question: How did the activation turn out when COc1ccc(CNC2CCCCC2)cc1 was run?
Answer: -12%

Question: Which activation does the source give for COc1ccccc1C(=O)Oc1ccc(N2C(=O)CCC2=O)cc1 here?
Answer: 4.62%

Question: Which activation does the source give for CN(C(=O)c1ccno1)c1nnc(-c2cccnc2)s1 here?
Answer: -12.7%

Question: With O=C(NC1CCN(Cc2ccccc2)CC1)c1ccccc1F as the molecule, how does the activation read?
Answer: -0.98%

Question: Which activation does the source give for CC1(C)CC(=O)C=C(NCCCN2CCCC2=O)C1 here?
Answer: 48.7%

Question: With COC(=O)c1sccc1NC(=O)c1csc2c1CCCC2 as the molecule, how does the activation read?
Answer: -10.4%

Question: With CNC(=O)C1CC(=O)N(Cc2ccc3c(c2)OCO3)C(=Nc2ccc(F)cc2)S1 (centres undefined) as the molecule, how does the activation read?
Answer: -16.6%

Question: How did the activation turn out when Cc1cccc2nc(CNc3ccc(F)cc3)cn12 was run?
Answer: -22.2%

Question: Which activation does the source give for CCN1C(=O)C(C(=O)NC(C)c2ccccc2)C2CC1(C)Oc1ccccc12 (centres undefined) here?
Answer: -6.62%

Question: How did the activation turn out when C=CCn1c(N)c(S(=O)(=O)c2cccs2)c2nc3ccccc3nc21 was run?
Answer: -13.8%

Question: With CN1CCN(S(=O)(=O)c2ccc(NC(=O)c3ccco3)cc2)CC1 as the molecule, how does the activation read?
Answer: -8.04%

Question: For NC(CSC12CC3CC(CC(C3)C1)C2)C(=O)O (centres undefined), which activation is on record?
Answer: -2.09%

Question: COc1ccc(Br)cc1S(=O)(=O)N1CCN=C1C was tested. Which activation did it give?
Answer: -8.13%

Question: COc1ccc(-c2csc(N3CCN(Cc4ccc5c(c4)OCO5)CC3)n2)cc1 was tested. Which activation did it give?
Answer: -17.4%

Question: With CCCCc1nc2ccccc2c(=O)n1NC(=O)c1c(O)c2cccc3c2n(c1=O)CC3 as the molecule, how does the activation read?
Answer: 3.98%

Question: With CCn1c(COc2cccc(OC)c2)nnc1SCC(=O)N1CCOCC1 as the molecule, how does the activation read?
Answer: 2.04%

Question: Which activation does the source give for CS(=O)(=O)N(CC(=O)N1CCN(Cc2ccc3c(c2)OCO3)CC1)c1ccc2c(c1)OCO2 here?
Answer: -6.7%

Question: For Cc1cc(C)c2nc(N3CCCC3)c(C#N)cc2c1, which activation is on record?
Answer: 18.1%

Question: Which activation does the source give for CCCCNC(=O)CSc1nnc(-c2ccco2)n1C here?
Answer: -32.4%

Question: For COc1cc(NS(=O)(=O)c2ccccc2)ccc1-n1nc(C)cc1C, which activation is on record?
Answer: 4.78%

Question: With CCOC(=O)C1(c2ccccc2)NC(c2ccc(N(C)C)cc2)C2C(=O)N(C)C(=O)C21 (centres undefined) as the molecule, how does the activation read?
Answer: -22.4%

Question: O=C(COc1ncnc2ccccc12)NC(=O)NCc1ccccc1 was tested. Which activation did it give?
Answer: -9.58%

Question: Which activation does the source give for CCOC(=O)c1c(C)[nH]c(C(=O)COc2ccc3c(c2)OCO3)c1C here?
Answer: 6.28%

Question: For COC(=O)CCSc1nccn1Cc1ccccc1, which activation is on record?
Answer: -3.3%

Question: How did the activation turn out when CCn1c(COc2ccc(OC)cc2)nnc1SCC(=O)Nc1cc(OC)ccc1OC was run?
Answer: -5.85%

Question: How did the activation turn out when Cc1c(C)c2cc3c4c(oc3c(C)c2oc1=O)CCCC4 was run?
Answer: 102% (active)

Question: For Cn1nc(-c2ccc(N3CCOCC3)c(NC(=O)c3ccccc3)c2)c2ccccc2c1=O, which activation is on record?
Answer: -54.8%

Question: With COc1ccc(CCNC(=O)c2ccco2)cc1 as the molecule, how does the activation read?
Answer: -11.6%

Question: Which activation does the source give for Cc1cc(NC(=O)COC(=O)c2ccc(F)c(S(=O)(=O)N3CCOCC3)c2)no1 here?
Answer: -7.98%

Question: O=C(Nc1ccc(S(=O)(=O)N2CCCC2)cc1Cl)C1=COCCO1 was tested. Which activation did it give?
Answer: 22.5%

Question: How did the activation turn out when O=C(COc1ccc2c3c(c(=O)oc2c1)CCC3)NC1CCCCC1 was run?
Answer: 9.84%

Question: CCc1c(C)sc(NC(=O)OC)c1C(=O)N1CCOCC1 was tested. Which activation did it give?
Answer: -9.88%

Question: For COC(=O)N1CN(C(=O)OC)CN(C(=O)OC)C1, which activation is on record?
Answer: -8.85%

Question: How did the activation turn out when CCOC(=O)c1cc2c(n(-c3ccc(C)cc3)c1=O)CCCC2=O was run?
Answer: -11%

Question: CC1CCCC(NC(=O)CSc2nccn2C)C1C (centres undefined) was tested. Which activation did it give?
Answer: -8.08%

Question: Which activation does the source give for CCn1c2c(c3ccc(OC)cc31)CCCC2=O here?
Answer: -2.82%

Question: For C=C(C)c1cccc(C(C)(C)NC(=O)N2CCN(c3ncccn3)CC2)c1, which activation is on record?
Answer: 0.53%

Question: Cn1c(SCC(=O)c2cccs2)nnc1-c1ccco1 was tested. Which activation did it give?
Answer: -23%

Question: Cn1c(=O)[nH]c(=O)c2c1nc(N1CCCCCC1)n2CC(=O)c1ccccc1 was tested. Which activation did it give?
Answer: -1.4%

Question: Which activation does the source give for O=C(NCc1ccccn1)c1cc2ccccc2oc1=O here?
Answer: -7.53%

Question: Which activation does the source give for CCCc1nnc(NC(=O)CN2C(=O)c3ccccc3S2(=O)=O)s1 here?
Answer: -21.6%

Question: Cc1nnc(SCC(=O)N2CCc3ccccc32)n1-c1ccccc1 was tested. Which activation did it give?
Answer: -18.6%

Question: O=C(CN1CCN(c2nc(-c3ccccc3)cs2)CC1)NCc1ccc2c(c1)OCO2 was tested. Which activation did it give?
Answer: -22.9%

Question: How did the activation turn out when CN1CCC2(CC1)NC(=O)NC2=O was run?
Answer: -11.5%

Question: CCOC(=O)c1c(NC(=O)CCC(=O)NCc2ccco2)sc2c1CCCC2 was tested. Which activation did it give?
Answer: -3.62%

Question: How did the activation turn out when CC(=O)OCc1cc2cc(C)ccc2[nH]c1=O was run?
Answer: -12%

Question: With Cc1ccsc1CNn1cnnc1SCc1ccccc1F as the molecule, how does the activation read?
Answer: -2.23%

Question: CCCSC1=C(C#N)C(c2ccccc2C)C(C(=O)OC)C(=O)N1 (centres undefined) was tested. Which activation did it give?
Answer: -16.4%

Question: With Cc1cc(C)cc(OCc2nnc(SCC(=O)Nc3ccccc3)o2)c1 as the molecule, how does the activation read?
Answer: -21.4%

Question: With CCC(C)Sc1nc2c(c(=O)[nH]c(=O)n2C)n1CC(O)COc1cccc2ccccc12 (centres undefined) as the molecule, how does the activation read?
Answer: -21%
